# Results from PubChem BioAssay AID651744 (Broad Institute, 2012).
# Out of some 5,600 compounds screened, about 3,100 (55%) were called active. Another 3% or so got no clear call; they are omitted. So high a share suggests a set chosen from earlier hits. A selection follows. Unmarked numbers belong to inactive results.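 The calls were made as follows: active = mean loss of cell viability signal at or above a set limit, and enough replicates individually reaching it; inconclusive = meets only the mean limit or only the replicate share; inactive = meets neither condition.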
# Experiment: NIH/3T3 fibroblast cytotoxicity, confirmation, cytotoxicity control, cell-based, cherry-pick, single point, set 2 (AID 651744);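 also: 0% = median of neutral control wells and 100% = median of positive control wells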
# Settings: NIH/3T3 viability, CellTiter-Glo ATP luminescence, 90 h; at 24.9 µM; stronger effect = higher value
row,Compound,inhibition
1,COCC(=O)N1CC[C@@H]2[C@@H](CO)Nc3ccc(-c4cccc(C#N)c4)cc3[C@@H]21,5.66%
2,CC(C)CC#Cc1ccc2c(c1)O[C@H](CN(C)C(=O)C1CC1)[C@@H](C)CN([C@@H](C)CO)S2(=O)=O,34.8% (active)
3,Cc1ccc(-c2cnc3c(c2)C(=O)N([C@@H](C)CO)C[C@@H](C)[C@H](CN(C)Cc2ccccc2F)O3)cc1,92.5% (active)
4,Cc1ccccc1S(=O)(=O)N1CC[C@H]2[C@H](CO)Nc3ccc(-c4cccc(F)c4)cc3[C@H]21,105% (active)
5,CNC[C@H]1OCCCC[C@@H](C)Oc2ccc(NS(C)(=O)=O)cc2C(=O)N([C@H](C)CO)C[C@H]1C,-29.3%
6,Cc1ccc(S(=O)(=O)Nc2ccc3c(c2)C(=O)N([C@H](C)CO)C[C@H](C)[C@H](CN(C)Cc2ccc(Cl)c(Cl)c2)O3)cc1,104% (active)
7,CN(C)C(=O)c1ccc(-c2ccc([C@H]3[C@@H](CO)N4CCCCN(CC5CC5)C[C@H]34)cc2)cc1,-3.83%
8,O=C(c1cccnc1)N1CCCCN2[C@@H](CO)[C@H](c3ccc(C#Cc4ccccc4)cc3)[C@@H]2C1,66.5% (active)
9,O=C(C1CCC1)N1CCCCN2[C@H](CO)[C@H](c3ccc(-c4ccncc4)cc3)[C@@H]2C1,-9.25%
10,C[C@@H]1CCCCO[C@H](CN(C)Cc2ccc(C(F)(F)F)cc2)[C@H](C)CN([C@H](C)CO)C(=O)c2cc(NC(=O)Nc3ccc(F)cc3)ccc2O1,-19.7%
11,CCC(=O)N1CC[C@@H]2[C@@H](CO)N(C)c3ccc(-c4cccc(OC)c4)cc3[C@@H]21,-5.88%
12,COCC(=O)N1[C@H](CO)[C@@H](c2ccc(C#Cc3ccccc3F)cc2)[C@@H]1C#N,19.1%
13,C[C@H](CO)N1C[C@H](C)[C@H](CN(C)Cc2ccc(C(F)(F)F)cc2)OCCCC[C@H](C)Oc2ccc(NS(=O)(=O)c3ccc(Cl)cc3)cc2C1=O,105% (active)
14,O=S(=O)(Cc1ccccc1)N1CCCCN2[C@@H](CO)[C@H](c3ccc(-c4cccnc4)cc3)[C@@H]2C1,-12.4%
15,C[C@H](CO)N1C[C@H](C)[C@@H](CN(C)Cc2ccc(C(=O)Nc3ccccc3N)cc2)Oc2c(NC(=O)c3ccc(-c4nccs4)cc3)cccc2C1=O,42% (active)
16,COc1ccccc1C#Cc1ccc([C@@H]2[C@H](CO)N3CCCCN(C(=O)C4CC4)C[C@@H]23)cc1,100% (active)
17,Cc1noc(C)c1S(=O)(=O)Nc1ccc2c(c1)C(=O)N([C@@H](C)CO)C[C@H](C)[C@@H](CN(C)C(=O)Nc1cccc3ccccc13)OCCCC[C@H](C)O2,13.2%
18,CN(C)C(=O)c1ccc(-c2ccc3c(c2)[C@H]2[C@H](CCN2C(=O)c2ccc4c(c2)OCO4)[C@H](CO)N3)cc1,-8.51%
19,Cc1ccc(S(=O)(=O)N(C)C[C@@H]2Oc3ncc(-c4cc5ccccc5o4)cc3C(=O)N([C@H](C)CO)C[C@@H]2C)cc1,14.8%
20,CC(C)NC(=O)N1[C@H](C#N)[C@H](c2ccc(C#CC3CCCCC3)cc2)[C@H]1CO,67.4% (active)

row,Compound,inhibition
1,C[C@@H]1CCCCO[C@H](CN(C)Cc2ccccc2)[C@H](C)CN([C@H](C)CO)C(=O)c2cc(NS(=O)(=O)c3ccc(Cl)cc3)ccc2O1,104% (active)
2,COc1ccc(NC(=O)N(C)C[C@@H]2OCCCC[C@@H](C)Oc3ccc(NS(=O)(=O)c4ccc(Cl)cc4)cc3C(=O)N([C@H](C)CO)C[C@H]2C)cc1,-14.7%
3,C[C@@H]1CN([C@H](C)CO)S(=O)(=O)c2ccc(C#C[C@@H](C)O)cc2O[C@@H]1CN(C)Cc1ccc(-c2ccccc2)cc1,105% (active)
4,CCC(=O)N1CCCCN2[C@H](C1)[C@@H](c1ccc(-c3ccc(F)cc3)cc1)[C@@H]2CO,48.8% (active)
5,CC(=O)N1[C@H](CNC(=O)C2CC2)[C@@H](c2ccc(-c3cccc(F)c3)cc2)[C@@H]1CO,13%
6,Cc1ccc(S(=O)(=O)Nc2ccc3c(c2)C(=O)N([C@@H](C)CO)C[C@@H](C)[C@H](CN(C)C(=O)Nc2cccc4ccccc24)OCCCC[C@H](C)O3)cc1,14.8%
7,C[C@H]1CN([C@@H](C)CO)C(=O)c2ccccc2-c2ccccc2CO[C@@H]1CN(C)S(=O)(=O)c1ccc(C(F)(F)F)cc1,9.87%
8,C[C@@H]1CN([C@@H](C)CO)C(=O)c2cc(C#Cc3ccccc3)cnc2O[C@H]1CN(C)C(=O)c1ccccn1,34.3% (active)
9,O=S(=O)(c1ccccc1)N1CC[C@@H]2[C@H]1c1cc(C#Cc3cccc(F)c3)ccc1N[C@@H]2CO,72.4% (active)
10,O=C(c1ccccn1)N1CC[C@@H]2[C@H]1c1cc(-c3ccccc3)ccc1N[C@@H]2CO,7.5%
11,COCC(=O)N(C)C[C@@H]1Oc2ncc(C#Cc3ccccc3OC)cc2C(=O)N([C@@H](C)CO)C[C@H]1C,34.8% (active)
12,CN1c2ccc(-c3ccccc3)cc2[C@H]2[C@H](CCN2C(=O)Cc2ccccn2)[C@H]1CO,9.27%
13,OC[C@@H]1Nc2ccc(-c3cccc(F)c3)cc2[C@H]2[C@@H]1CCN2Cc1ccncc1,43.3% (active)
14,C[C@@H]1CCCCO[C@@H](CN(C)Cc2ccc(C(F)(F)F)cc2)[C@@H](C)CN([C@H](C)CO)C(=O)c2cc(NC(=O)Nc3ccccc3)ccc2O1,-8.84%
15,C[C@H](CO)N1C[C@H](C)[C@@H](CN(C)C(=O)Nc2ccnc(N3CCOCC3)c2)OCc2ccccc2-c2ccccc2C1=O,17.3%
16,C[C@@H]1CCCCO[C@H](CN(C)S(=O)(=O)c2ccc(Cl)cc2)[C@H](C)CN([C@@H](C)CO)C(=O)c2cc(NS(=O)(=O)c3cccs3)ccc2O1,-8.7%
17,CS(=O)(=O)N1[C@@H](C#N)[C@H](c2ccc(C#CC3CCCCC3)cc2)[C@@H]1CO,75.2% (active)
18,C[C@@H]1CN([C@H](C)CO)C(=O)c2cc(C#CC3CCCCC3)cnc2O[C@@H]1CN(C)C(=O)NC1CCCC1,75.6% (active)
19,CC(C)CC#Cc1ccc2c(c1)O[C@H](CN(C)Cc1ccncc1)[C@H](C)CN([C@H](C)CO)S2(=O)=O,104% (active)
20,C[C@H](CO)N1C[C@H](C)[C@@H](CN(C)S(=O)(=O)c2ccc(F)cc2)Oc2cc(C3=CCCC3)ccc2S1(=O)=O,45.4% (active)
